Reference: PubChem BioAssay (NCATS)
Where “and” joins values, the source holds several entries; their conditions need not be identical. Identical values can stand only once. Results filed as inconclusive are left out. Calls of active or inactive are those of the source. Unless noted, calls come from the whole dose curve.

Assays:
[1] = Cell Viability - Jurkat (AID 426;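 active = dose-dependent loss of cell ATP signal giving a full or clear fitted curve, ranked by lower potency value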;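 note: potency is the fitted concentration of half-maximal effect; cells exposed to compound for 40 hours at 37 °C before ATP read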); conditions: qHTS
In short: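 Cytotoxicity was scored as loss of cellular ATP, measured by luciferase-based luminescence, in Jurkat clone E6-1 cells after 40 h compound treatment; tamoxifen and doxorubicin served as positive controls.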

[2] = Cell Viability - Hek293 (AID 427;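 active = compounds whose dose-response curve shows a full or clear partial loss of cell viability, called from curve shape rather than a numeric limit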;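 note: potency is the fitted concentration of half-maximal effect; cells exposed to compound for 40 hours at 37 °C before reading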); conditions: qHTS
In short: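 qHTS, human embryonic kidney (adenovirus-transformed) cells; 40 hr cpd, 37 °C; CellTiter-Glo ATP luminescence. Norm: DMSO = 0, 100 uM tamoxifen = 100% inhibition. Hill-fit AC50.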

[3] = Cell Viability - HepG2 (AID 433); conditions: qHTS;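 note: potency is the fitted concentration of half-maximal effect; potency for ATP loss meaning cytotoxicity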
In short: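 HepG2 hepatocellular carcinoma cells (1500/well) were treated with compounds for 40 h at 37 °C in complete medium; intracellular ATP was read by CellTiter-Glo luminescence. Data were normalized to DMSO and 100 uM tamoxifen, and AC50 came from Hill fits.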

[4] = Cell Viability - MRC5 (AID 434); conditions: MRC5 lung fibroblast viability, qHTS;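 note: potency is the fitted concentration of half-maximal effect; potency reflects cytotoxicity seen as loss of intracellular ATP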
In short: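 ATP luminescence read-out (CellTiter-Glo, 20 min RT) after 40 hr, 37 °C compound exposure of 1500 MRC5 cells/well. Data normalized to DMSO (basal) and 100 uM tamoxifen (100% inhibition); AC50 from standard Hill equation.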

[5] = Cell Viability - SK-N-SH (AID 435); conditions: SK-N-SH neuroblastoma cell viability qHTS;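 note: potency is the fitted concentration of half-maximal effect; compound exposure lasted 40 h at 37 °C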
In short: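 SK-N-SH human neuroblastoma cells (1500/well) were exposed to compounds in complete medium for 40 h at 37 °C, and intracellular ATP was then measured by CellTiter-Glo luminescence. AC50 was taken from Hill fits, normalized to DMSO and 100 uM tamoxifen.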

[6] = Cell Viability - N2a (AID 540; active = well fitted curve in the direction sought with a large enough effect; an effect the other way counts as inactive or inconclusive;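 note: plate controls were DMSO alone for no effect and tamoxifen control for full effect; nearly all actives have a fitted effect of over 45% in size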); conditions: N2a mouse neuroblastoma cell viability; at 92.2 µM (top of the series)
In short: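 In this qHTS cytotoxicity screen, ATP-dependent luciferase luminescence reports viable N2a cells after a 40 hr compound exposure in complete culture medium. Potencies are AC50 values from standard Hill equation fits.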

[7] = Cell Viability - NIH 3T3 (AID 541; active = well fitted curve in the direction sought with a large enough effect; an effect the other way counts as inactive or inconclusive;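 note: plate controls were DMSO alone for no effect and tamoxifen positive control for full effect; nearly all actives have a fitted effect of over 25% in size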); conditions: NIH 3T3 cell viability, qHTS; at 92.2 µM (top of the series)
In short: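 In this cytotoxicity screen, acute toxicity is scored as an ATP drop measured by CellTiter-Glo in NIH 3T3 fibroblasts following a 40 hr, 37 °C incubation with compound.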

[8] = Cell Viability - HUV-EC-C (AID 542; active = well fitted curve in the direction sought with a large enough effect; an effect the other way counts as inactive or inconclusive; note: % is set by controls: 0 for no effect and ±100 for the full control effect; nearly all actives have a fitted effect of over 35% in size); conditions: HUV-EC-C endothelial cell viability, qHTS; series mostly up to 92.2 µM
In short: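 Concentration-dependent ATP loss in HUV-EC-C cells is the measure. Exposure lasts 40 hr at 37 °C; luminescence follows CellTiter-Glo addition, and Hill fits give AC50.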

[9] = Cell Viability - H-4-II-E (AID 543; active = well fitted curve in the direction sought with a large enough effect; an effect the other way counts as inactive or inconclusive; note: % is set by controls: 0 for no effect and ±100 for the full control effect; nearly all actives have a fitted effect of over 35% in size); conditions: H-4-II-E rat hepatoma viability; series mostly up to 92.2 µM
In short: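 AC50 from Hill-modelled qHTS concentration-response curves. H-4-II-E rat hepatoma cells in complete medium, 40 hr exposure at 37 °C, viability by CellTiter-Glo ATP luminescence.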

[10] = Cell Viability - SH-SY5Y (AID 544; active = well fitted curve in the direction sought with a large enough effect; an effect the other way counts as inactive or inconclusive;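 note: 0% = DMSO alone and -100% = 100 µM tamoxifen; nearly all actives have a fitted effect of over 55% in size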); conditions: SH-SY5Y neuroblastoma cell viability; series mostly up to 92.2 µM
In short: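 Quantitative HTS in SH-SY5Y neuroblastoma cells, 40 hr treatment at 37 °C, ATP content by luciferase luminescence; AC50 from Hill fits.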

[11] = Cell Viability - Renal Proximal Tubule (AID 545; active = well fitted curve in the direction sought with a large enough effect; an effect the other way counts as inactive or inconclusive;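 note: 0% = DMSO only and -100% = 100 µM tamoxifen; nearly all actives have a fitted effect of over 40% in size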); conditions: renal proximal tubule cells viability; series mostly up to 91.7 µM
In short: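 Primary rat renal proximal tubule cells (1000/well) were treated with compounds for 40 hr at 37 °C in complete medium. Intracellular ATP was measured by CellTiter-Glo luminescence, and AC50 values came from Hill-equation fits of concentration-response data.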

[12] = Cell Viability - Mesenchymal (AID 546; active = well fitted curve in the direction sought with a large enough effect; an effect the other way counts as inactive or inconclusive;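 note: cells exposed to compound for 40 hours before reading; 0% = DMSO only and -100% = 100 µM tamoxifen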); conditions: mesenchymal cells viability, qHTS; series mostly up to 91.7 µM
In short: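 Human renal mesenchymal cells (glomerulus-derived), 1000 cells/well, 5 hr 37 °C pre-incubation; compound 40 hr, 37 °C; CellTiter-Glo, 20 min RT; luminescence; AC50 via Hill equation.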

[13] = molecular target: Glucocorticoid receptor (Homo sapiens) (UniProt P04150); test: qHTS assay for small molecule agonists of glucocorticoid receptor signaling (AID 588532; active = well fitted curve in the direction sought with a large enough effect in the signal ratio, with a control signal flat; the % refers to the signal ratio;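 note: 100% = dexamethasone at 0.1 µM and 0% = DMSO only wells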); conditions: HeLa MMTV-bla, beta-lactamase ratio, agonist, 18 h; stronger effect = higher value; percent of dexamethasone control, DMSO zero
In short: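 Cells were plated and rested 3-5 h at 37 C, compounds were added in titration and incubated 18 h, then CCF4 substrate was loaded for 2 h at RT before reading blue/green fluorescence. EC50 came from Hill-equation fitting.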

[14] = molecular target: Glucocorticoid receptor (Homo sapiens) (UniProt P04150); test: qHTS assay for small molecule antagonists of glucocorticoid receptor signaling (AID 588533; active = well fitted inhibition curve with a large enough effect in the signal ratio, with a control signal flat, not every such curve was filed as active; the % refers to the signal ratio;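 note: cells stimulated with 2 nM dexamethasone as agonist; % is set by controls: 0 for no effect and ±100 for the full control effect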); conditions: HeLa MMTV-bla, GRE beta-lactamase ratio, antagonist mode, 18 h; series mostly up to 76.8 µM
In short: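 Antagonist-mode qHTS: compound titrations added to GRE-bla HeLa cells, then dexamethasone 2 nM final; 18 h, 37 C. CCF4 FRET fluorescence normalized to dexamethasone and DMSO; IC50 from Hill fit.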

[15] = qHTS assay for small molecule antagonists of peroxisome proliferator-activated receptor delta signaling (AID 588535; active = well fitted inhibition curve with a large enough effect in the signal ratio, with a control signal flat, not every such curve was filed as active; the % refers to the signal ratio;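 for max response: cells co-treated with a PPAR-delta agonist as stimulator during compound exposure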); conditions: HEK293T PPARd-UAS-bla, beta-lactamase FRET ratio, 18 h; 460 nm channel
In short: (§1)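 Beta-lactamase reporter read-out (405 nm excitation, 460/530 nm emission) after CCF4 loading for 2 hrs at RT. HEK293T PPAR-delta-UAS-bla cells, 2% charcoal/dextran FBS, compounds for 18 hrs at 37 C. Hill fit gave IC50 and efficacy.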

[16] = molecular target: Peroxisome proliferator-activated receptor delta (Homo sapiens) (UniProt Q03181); test: as above; conditions: HEK293T PPARd-UAS-bla, beta-lactamase FRET ratio, 18 h; series mostly up to 76.7 µM
In short: as §1

[17] = qHTS assay for small molecule agonists of retinoid X receptor alpha signaling (AID 588544); conditions: HEK293T RXRa-UAS-bla, beta-lactamase reporter, 18 h; 530 nm emission;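 for activation: 0% = DMSO basal wells and 100% = reference agonist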
[18] = molecular target: Retinoic acid receptor RXR-alpha (Homo sapiens) (UniProt P19793); test: as above; conditions: HEK293T RXRa-UAS-bla, beta-lactamase reporter, 18 h; series mostly up to 76.7 µM
[19] = molecular target: Thyroid hormone receptor beta (Homo sapiens) (UniProt P10828); test: qHTS assay for small molecule agonists of thyroid hormone receptor beta signaling (AID 588545); conditions: TR-UAS-bla GripTite HEK 293, beta-lactamase ratio, agonist mode, 18 h; series mostly up to 76.7 µM;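 note: 0% = DMSO only and 100% = 10 nM T3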
In short: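 Beta-lactamase reporter activity under TR response element control is measured in HEK 293 cells after 18 hrs compound exposure. Signal is ratiometric CCF4 fluorescence, 460/530 nm.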

[20] = qHTS assay for small molecule activators of the p53 signaling pathway (AID 651743; active = well fitted activation curve with a large enough effect in the signal ratio, not every such curve was filed as active; the % refers to the signal ratio; note: % of control where 0% means no effect); conditions: HCT-116 p53RE-bla, beta-lactamase FRET ratio, 16 h; activation: stronger effect = higher value
In short: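 Reporter: beta-lactamase driven by p53 response elements, stably integrated in HCT-116 cells. Cells seeded at 4,000/well, 5 h preincubation, compound (DMSO) 16 h at 37 C; B/G FRET substrate 2 h RT; fluorescence intensity read.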

Sequence of Glucocorticoid receptor (Homo sapiens) (P04150 whole entry, looked up): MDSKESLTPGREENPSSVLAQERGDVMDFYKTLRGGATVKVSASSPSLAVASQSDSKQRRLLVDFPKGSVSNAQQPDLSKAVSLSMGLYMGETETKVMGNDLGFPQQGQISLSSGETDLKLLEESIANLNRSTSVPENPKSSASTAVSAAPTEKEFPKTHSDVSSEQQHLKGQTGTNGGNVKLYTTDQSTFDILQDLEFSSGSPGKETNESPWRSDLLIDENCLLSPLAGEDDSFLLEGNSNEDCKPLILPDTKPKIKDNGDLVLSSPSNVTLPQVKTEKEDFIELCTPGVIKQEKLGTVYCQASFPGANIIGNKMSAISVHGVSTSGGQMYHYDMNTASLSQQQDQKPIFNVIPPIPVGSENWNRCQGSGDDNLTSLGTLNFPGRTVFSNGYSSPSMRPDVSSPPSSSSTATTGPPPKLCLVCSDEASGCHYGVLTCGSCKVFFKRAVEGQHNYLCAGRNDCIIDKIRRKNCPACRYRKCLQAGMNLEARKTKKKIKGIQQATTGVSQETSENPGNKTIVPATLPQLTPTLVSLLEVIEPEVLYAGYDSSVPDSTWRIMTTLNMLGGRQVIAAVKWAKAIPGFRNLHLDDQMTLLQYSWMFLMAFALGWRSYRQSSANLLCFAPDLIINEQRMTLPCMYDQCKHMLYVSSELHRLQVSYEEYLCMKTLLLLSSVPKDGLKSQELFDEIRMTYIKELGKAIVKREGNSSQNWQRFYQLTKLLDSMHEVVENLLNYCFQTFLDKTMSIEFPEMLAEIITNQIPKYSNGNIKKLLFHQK
Sequence of Peroxisome proliferator-activated receptor delta (Homo sapiens) (Q03181 whole entry, looked up): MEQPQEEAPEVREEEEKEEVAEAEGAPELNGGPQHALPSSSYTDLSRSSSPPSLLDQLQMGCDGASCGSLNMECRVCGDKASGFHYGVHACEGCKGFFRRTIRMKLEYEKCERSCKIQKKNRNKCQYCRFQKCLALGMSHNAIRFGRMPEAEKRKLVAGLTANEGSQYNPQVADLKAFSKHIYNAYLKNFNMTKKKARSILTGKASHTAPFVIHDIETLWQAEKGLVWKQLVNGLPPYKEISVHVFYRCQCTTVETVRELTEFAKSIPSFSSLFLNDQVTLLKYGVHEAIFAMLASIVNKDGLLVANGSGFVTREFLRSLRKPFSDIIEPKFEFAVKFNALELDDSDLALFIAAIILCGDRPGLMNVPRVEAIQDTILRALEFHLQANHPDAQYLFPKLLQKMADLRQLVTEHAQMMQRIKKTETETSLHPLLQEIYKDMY
Sequence of Retinoic acid receptor RXR-alpha (Homo sapiens) (P19793 whole entry, looked up): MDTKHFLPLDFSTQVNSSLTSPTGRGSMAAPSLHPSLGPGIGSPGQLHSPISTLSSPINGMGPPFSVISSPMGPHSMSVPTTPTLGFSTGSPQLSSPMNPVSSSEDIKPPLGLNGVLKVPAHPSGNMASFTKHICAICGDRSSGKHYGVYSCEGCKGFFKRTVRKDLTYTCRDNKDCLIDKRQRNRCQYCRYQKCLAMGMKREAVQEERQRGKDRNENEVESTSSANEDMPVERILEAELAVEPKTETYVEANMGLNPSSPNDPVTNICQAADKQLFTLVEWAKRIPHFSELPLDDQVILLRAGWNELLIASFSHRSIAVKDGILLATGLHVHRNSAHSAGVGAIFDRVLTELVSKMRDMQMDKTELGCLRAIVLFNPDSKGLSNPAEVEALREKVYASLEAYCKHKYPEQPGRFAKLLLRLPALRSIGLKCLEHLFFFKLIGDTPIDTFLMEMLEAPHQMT
Sequence of Thyroid hormone receptor beta (Homo sapiens) (P10828 whole entry, looked up): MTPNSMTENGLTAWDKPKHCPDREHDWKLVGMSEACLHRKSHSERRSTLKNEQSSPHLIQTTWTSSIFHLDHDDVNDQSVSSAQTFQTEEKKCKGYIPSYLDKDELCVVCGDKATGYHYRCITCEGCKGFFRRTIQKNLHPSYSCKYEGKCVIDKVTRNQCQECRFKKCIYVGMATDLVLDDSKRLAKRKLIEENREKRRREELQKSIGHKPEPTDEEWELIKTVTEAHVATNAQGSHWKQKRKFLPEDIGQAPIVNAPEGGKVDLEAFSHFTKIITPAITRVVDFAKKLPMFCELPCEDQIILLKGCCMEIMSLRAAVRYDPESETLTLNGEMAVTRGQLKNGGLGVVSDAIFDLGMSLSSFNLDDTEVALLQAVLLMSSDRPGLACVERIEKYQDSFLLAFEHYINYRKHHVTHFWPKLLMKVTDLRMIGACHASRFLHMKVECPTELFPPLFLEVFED

Cc1ccccc1O
12.8% and 44.7%: max response [15]
-16.4% and 2.5%: max response [17]
inactive: Potency [1] > 92 µM | Potency [2] > 92 µM | Potency [3] > 92 µM | Potency [4] > 92 µM | Potency [5] > 92 µM | activity change, negative = cytotoxicity [6] 4.57% | activity change, negative = cytotoxicity [7] 8.87% | outcome [8] | outcome [9] | outcome [10] | outcome [11] | outcome [12] | activation [13] 1.9% and -0.638% | Potency [14] | outcome [16] | outcome [18] | Potency [19] | activation [20] -4.62% and -1.52%
